According to the supplement of paper PMC11732987, “Enantioselective OTUD7B fragment discovery through chemoproteomics screening and high-throughput optimisation” (Communications Chemistry, 2025):

Experiments:
Experiment in all cases: log2 ratio of Biotin-Ahx-Ub-VS probe labelling (fragment/DMSO); higher = less target engagement (more negative = stronger competition), active = hit call of the paper (q ≤ 0.05, log2 ratio ≤ -1)
Conditions in all cases: compound concentration: 200 uM; treatment time: 3 h
USP19 = target: T1, USP19 (UniProt O94966)
T1 sequence (whole entry): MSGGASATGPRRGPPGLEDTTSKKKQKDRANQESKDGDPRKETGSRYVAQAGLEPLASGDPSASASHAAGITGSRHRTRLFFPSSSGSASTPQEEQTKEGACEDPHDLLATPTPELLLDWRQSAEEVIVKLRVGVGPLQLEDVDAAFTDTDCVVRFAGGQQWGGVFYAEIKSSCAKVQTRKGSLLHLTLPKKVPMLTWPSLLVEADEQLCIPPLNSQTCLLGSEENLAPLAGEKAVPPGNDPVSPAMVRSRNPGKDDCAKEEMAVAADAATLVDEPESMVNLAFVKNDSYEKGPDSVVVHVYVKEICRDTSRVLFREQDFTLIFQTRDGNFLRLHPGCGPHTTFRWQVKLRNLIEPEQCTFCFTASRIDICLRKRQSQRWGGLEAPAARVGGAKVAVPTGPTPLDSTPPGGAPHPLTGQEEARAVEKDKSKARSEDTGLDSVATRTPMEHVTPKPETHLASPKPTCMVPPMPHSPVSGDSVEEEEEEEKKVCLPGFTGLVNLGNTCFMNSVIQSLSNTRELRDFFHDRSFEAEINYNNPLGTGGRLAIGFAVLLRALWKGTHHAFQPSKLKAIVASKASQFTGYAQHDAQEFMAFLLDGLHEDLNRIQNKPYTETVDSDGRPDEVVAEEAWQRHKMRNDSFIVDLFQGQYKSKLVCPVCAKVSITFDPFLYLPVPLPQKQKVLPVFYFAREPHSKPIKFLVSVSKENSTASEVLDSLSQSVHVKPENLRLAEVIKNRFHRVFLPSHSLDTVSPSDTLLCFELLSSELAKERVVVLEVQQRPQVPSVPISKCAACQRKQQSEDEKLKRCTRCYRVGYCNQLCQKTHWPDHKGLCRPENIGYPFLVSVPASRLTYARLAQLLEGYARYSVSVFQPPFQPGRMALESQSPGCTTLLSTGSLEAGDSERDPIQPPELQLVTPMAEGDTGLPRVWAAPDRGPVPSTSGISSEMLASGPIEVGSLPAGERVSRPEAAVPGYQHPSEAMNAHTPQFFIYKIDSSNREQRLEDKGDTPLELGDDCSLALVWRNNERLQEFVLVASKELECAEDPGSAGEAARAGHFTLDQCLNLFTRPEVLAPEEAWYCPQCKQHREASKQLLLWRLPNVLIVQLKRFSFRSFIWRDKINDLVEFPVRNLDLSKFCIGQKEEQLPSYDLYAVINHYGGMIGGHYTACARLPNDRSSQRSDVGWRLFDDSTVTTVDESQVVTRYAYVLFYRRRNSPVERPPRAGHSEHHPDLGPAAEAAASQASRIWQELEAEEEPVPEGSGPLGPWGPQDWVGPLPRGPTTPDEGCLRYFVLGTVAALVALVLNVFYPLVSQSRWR
Summary of the method: (§1)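 HEK293T lysate, 495 µg per sample in Tris/CHAPS/IGEPAL buffer with protease inhibitors, was treated in triplicate with fragment at 200 µM or vehicle for 3 h and then with Biotin-Ahx-Ub-VS at 0.5 µM final for 1 h. Labelled DUBs were NeutrAvidin-enriched, digested with LysC and trypsin, and run by diaPASEF LC-MS/MS. Spectronaut label-free quantities were global-median-normalised, and values are average log2 fragment/vehicle ratios by unpaired t-test on proteins with ≥2 unique peptides.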

USP22 = target: T2, USP22 (UniProt Q9UPT9)
T2 sequence (whole entry): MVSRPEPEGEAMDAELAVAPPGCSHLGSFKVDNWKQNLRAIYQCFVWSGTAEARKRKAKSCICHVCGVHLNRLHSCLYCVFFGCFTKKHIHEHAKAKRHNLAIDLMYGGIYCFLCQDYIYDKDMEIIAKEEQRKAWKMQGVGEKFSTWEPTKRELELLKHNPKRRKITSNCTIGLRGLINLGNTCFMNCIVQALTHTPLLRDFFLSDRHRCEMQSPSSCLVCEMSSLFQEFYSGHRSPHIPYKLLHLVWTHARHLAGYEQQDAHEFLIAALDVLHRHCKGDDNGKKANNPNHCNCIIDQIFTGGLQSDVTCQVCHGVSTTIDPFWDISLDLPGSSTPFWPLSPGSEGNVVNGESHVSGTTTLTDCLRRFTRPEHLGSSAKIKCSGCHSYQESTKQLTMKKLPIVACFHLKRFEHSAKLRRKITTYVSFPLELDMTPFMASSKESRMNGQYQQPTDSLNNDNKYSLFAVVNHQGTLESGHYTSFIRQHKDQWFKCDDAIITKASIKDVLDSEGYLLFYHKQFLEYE
Summary of the method: as §1

USP24 = USP24 (UniProt Q9UPU5)
USP24, sequence (Q9UPU5 whole entry): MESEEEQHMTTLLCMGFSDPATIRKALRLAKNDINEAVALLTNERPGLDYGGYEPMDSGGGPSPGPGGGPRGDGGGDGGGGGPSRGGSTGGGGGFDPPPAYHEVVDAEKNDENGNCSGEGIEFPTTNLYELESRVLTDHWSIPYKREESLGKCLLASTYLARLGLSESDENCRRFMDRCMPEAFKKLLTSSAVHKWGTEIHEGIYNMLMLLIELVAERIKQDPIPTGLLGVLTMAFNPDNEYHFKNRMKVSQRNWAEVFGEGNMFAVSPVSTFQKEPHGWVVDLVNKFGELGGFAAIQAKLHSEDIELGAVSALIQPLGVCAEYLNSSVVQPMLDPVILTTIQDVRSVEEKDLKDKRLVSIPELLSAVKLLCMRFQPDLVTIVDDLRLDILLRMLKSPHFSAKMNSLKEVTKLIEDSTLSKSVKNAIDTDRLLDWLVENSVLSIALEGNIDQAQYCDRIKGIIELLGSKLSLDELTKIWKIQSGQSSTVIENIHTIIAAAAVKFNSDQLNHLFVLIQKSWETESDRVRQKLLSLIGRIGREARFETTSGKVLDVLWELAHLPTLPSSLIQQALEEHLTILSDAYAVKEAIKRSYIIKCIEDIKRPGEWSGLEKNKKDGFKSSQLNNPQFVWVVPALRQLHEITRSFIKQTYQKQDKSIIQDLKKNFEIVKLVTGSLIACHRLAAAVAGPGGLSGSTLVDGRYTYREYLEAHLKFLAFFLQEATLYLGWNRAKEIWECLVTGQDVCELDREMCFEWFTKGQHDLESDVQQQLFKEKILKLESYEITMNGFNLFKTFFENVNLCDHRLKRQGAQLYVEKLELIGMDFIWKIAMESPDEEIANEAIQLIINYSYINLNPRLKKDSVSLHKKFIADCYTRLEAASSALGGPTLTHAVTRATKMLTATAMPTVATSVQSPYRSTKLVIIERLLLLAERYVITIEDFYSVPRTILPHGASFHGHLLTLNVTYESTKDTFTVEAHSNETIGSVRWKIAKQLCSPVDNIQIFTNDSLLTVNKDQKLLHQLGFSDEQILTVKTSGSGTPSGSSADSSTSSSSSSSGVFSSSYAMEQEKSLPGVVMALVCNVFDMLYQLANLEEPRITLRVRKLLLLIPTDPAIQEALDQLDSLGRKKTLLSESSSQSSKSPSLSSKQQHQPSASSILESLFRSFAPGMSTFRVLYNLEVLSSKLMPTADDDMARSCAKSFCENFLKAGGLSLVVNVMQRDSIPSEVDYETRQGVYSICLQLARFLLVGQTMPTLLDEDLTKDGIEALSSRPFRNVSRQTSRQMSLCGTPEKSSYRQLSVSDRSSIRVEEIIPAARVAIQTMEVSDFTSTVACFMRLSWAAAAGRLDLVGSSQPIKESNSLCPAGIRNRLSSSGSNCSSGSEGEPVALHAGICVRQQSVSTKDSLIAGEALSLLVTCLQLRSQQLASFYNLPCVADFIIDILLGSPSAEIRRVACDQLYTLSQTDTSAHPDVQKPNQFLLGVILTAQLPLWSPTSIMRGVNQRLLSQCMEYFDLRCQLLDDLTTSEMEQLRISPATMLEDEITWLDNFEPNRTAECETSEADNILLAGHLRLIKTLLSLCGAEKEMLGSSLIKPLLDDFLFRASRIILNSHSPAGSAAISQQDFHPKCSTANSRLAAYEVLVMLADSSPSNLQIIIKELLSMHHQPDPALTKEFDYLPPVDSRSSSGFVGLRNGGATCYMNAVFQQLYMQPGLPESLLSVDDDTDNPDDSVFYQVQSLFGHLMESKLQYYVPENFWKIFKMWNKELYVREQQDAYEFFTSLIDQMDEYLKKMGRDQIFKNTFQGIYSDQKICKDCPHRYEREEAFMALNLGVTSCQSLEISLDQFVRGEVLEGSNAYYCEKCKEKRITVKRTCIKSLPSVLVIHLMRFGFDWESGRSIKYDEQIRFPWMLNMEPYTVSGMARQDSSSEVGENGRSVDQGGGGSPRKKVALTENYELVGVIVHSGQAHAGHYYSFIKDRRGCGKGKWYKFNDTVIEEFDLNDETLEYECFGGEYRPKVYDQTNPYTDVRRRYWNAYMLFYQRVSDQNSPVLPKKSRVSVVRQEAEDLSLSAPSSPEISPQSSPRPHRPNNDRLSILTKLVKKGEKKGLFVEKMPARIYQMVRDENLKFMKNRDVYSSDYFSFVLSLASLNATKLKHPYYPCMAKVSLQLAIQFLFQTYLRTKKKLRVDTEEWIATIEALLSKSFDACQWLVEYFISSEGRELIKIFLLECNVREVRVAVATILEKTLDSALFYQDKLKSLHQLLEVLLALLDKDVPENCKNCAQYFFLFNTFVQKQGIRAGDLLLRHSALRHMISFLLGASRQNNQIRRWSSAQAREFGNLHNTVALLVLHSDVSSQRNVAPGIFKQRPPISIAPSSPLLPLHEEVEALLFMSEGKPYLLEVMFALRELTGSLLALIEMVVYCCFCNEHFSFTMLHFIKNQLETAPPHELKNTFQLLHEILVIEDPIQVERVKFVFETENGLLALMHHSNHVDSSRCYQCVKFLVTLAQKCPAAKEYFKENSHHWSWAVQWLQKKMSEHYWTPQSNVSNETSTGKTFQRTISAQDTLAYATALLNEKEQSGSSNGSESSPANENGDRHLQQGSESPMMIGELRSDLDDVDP
Summary of the method: as §1

USP25 = target: T3, USP25 (UniProt Q9UHP3)
T3 sequence (whole entry): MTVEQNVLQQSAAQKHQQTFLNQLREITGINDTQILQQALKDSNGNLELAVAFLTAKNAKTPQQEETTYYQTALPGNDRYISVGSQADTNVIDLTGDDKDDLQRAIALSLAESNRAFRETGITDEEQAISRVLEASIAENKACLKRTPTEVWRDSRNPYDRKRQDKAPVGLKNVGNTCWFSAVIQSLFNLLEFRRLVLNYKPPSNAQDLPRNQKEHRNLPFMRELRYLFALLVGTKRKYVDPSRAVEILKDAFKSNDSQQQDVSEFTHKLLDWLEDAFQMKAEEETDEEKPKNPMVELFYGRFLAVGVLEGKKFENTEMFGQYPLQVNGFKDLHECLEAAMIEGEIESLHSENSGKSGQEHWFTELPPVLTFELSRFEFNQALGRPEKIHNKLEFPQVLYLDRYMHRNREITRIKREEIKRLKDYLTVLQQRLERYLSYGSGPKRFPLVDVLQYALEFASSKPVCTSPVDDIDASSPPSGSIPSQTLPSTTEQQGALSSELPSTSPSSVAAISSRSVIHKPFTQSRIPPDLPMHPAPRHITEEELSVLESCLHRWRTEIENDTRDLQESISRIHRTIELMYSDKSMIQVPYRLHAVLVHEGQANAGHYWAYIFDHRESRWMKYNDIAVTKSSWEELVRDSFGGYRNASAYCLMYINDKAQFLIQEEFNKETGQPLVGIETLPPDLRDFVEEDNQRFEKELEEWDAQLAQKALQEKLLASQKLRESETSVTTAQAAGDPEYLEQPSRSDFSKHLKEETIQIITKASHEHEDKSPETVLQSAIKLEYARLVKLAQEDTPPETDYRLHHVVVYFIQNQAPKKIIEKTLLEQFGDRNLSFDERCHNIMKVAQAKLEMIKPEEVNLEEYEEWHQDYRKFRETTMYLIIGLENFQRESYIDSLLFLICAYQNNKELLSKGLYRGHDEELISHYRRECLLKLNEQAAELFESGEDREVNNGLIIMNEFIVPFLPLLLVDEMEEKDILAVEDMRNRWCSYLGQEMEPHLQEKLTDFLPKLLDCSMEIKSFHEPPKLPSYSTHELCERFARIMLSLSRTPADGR
Summary of the method: as §1

USP28 = target: T4, USP28 (UniProt Q96RU2)
T4 sequence (whole entry): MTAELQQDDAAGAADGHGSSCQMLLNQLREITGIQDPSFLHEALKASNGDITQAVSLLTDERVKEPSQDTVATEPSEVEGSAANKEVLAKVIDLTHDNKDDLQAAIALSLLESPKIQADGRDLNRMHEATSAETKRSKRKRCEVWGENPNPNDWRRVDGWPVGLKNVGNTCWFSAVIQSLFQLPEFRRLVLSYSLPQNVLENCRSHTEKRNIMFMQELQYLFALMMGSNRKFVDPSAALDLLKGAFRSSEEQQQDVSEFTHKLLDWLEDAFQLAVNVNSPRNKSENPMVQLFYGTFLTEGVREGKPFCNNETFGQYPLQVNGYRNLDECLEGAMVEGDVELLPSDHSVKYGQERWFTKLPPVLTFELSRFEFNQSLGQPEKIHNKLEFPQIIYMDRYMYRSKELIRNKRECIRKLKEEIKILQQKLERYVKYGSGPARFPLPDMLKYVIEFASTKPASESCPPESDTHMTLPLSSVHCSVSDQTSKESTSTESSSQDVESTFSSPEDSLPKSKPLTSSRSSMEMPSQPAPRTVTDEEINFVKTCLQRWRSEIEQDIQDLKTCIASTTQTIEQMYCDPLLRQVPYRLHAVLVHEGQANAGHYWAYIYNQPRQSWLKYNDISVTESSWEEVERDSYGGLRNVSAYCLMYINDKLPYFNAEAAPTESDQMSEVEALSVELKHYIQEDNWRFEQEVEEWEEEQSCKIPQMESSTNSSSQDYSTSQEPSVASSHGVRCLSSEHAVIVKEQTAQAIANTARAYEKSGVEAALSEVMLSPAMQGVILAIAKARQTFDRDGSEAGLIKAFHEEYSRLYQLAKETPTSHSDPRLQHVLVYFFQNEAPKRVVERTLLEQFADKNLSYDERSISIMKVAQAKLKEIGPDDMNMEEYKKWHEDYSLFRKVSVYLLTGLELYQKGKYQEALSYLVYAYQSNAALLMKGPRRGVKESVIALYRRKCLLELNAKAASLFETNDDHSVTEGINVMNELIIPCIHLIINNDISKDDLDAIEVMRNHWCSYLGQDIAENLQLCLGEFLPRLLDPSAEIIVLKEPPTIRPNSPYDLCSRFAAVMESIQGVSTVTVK
Summary of the method: as §1

Measured: log2 ratio of Biotin-Ahx-Ub-VS probe labelling

O=C(CCl)NC(Cn1ccccc1=O)c1ccccc1 (stereo not given)
inactive: USP19 -0.14 | USP22 0.298 | USP24 -0.0705 | USP25 -0.417 | USP28 -0.211
